Among the data in PubChem BioAssay (NCI) are growth values, retold here.

This is part of a sample that, as a whole, favours compounds with a hit. Of some 83,000 tested, about 20% had one in any assay.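 Each cell line was grown in a 96-well plate and treated with one concentration of compound for 48 hours. Values below 10 were considered active.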 A number with no mark means an inactive call. Calls of active or inactive are those of the source.

Test in all cases: NCI-60 one-dose screen, 48 h (100 = growth as untreated, 0 = no growth, -100 = all killed)
One assay relates to SK-MEL-2 melanoma. The note with it: 10 µM unless noted.
A further assay has as its system EKVX NSCLC. The following applies: 10 µM unless noted.
A further assay relates to SN12C renal. The note with it: 10 µM unless noted.
In another assay the test system is UO-31 renal. The following applies: 10 µM unless noted.
The test system of another assay is TK-10 renal. The following applies: 10 µM unless noted.
The test system of the next assay is ACHN renal. The note with it: 10 µM unless noted.
For a further assay, the system named is CAKI-1 renal. The following applies: 10 µM.
The next assay deals with A498 renal. The note with it: 10 µM unless noted.
Another assay has as its system CCRF-CEM leukemia. The note with it: 10 µM unless noted.
Another assay has as its system MOLT-4 leukemia. The note with it: 10 µM unless noted.
The test system of another assay is SR leukemia. The note with it: 10 µM unless noted.
Another assay deals with RPMI-8226 leukemia. The note with it: 10 µM unless noted.
A further assay relates to OVCAR-8 ovarian. The following applies: 10 µM unless noted.
A further assay has as its system OVCAR-5 ovarian. The following applies: 10 µM unless noted.
Another assay relates to OVCAR-4 ovarian. The note with it: 10 µM unless noted.
In a further assay the test system is SK-OV-3 ovarian. The note with it: 10 µM unless noted.
Another assay deals with IGROV1 ovarian. The note with it: 10 µM unless noted.
The next assay concerns OVCAR-3 ovarian. The following applies: 10 µM unless noted.
In the next assay the test system is HS 578T breast. The following applies: 10 µM unless noted.
The next assay relates to NCI/ADR-RES ovarian. The following applies: 10 µM unless noted.

In the case of `O=C(COc1ccc(/C=C2\SC(=O)NC2=O)cc1)Nc1ccc(C(=O)/C=C/c2cc3ccccc3nc2Cl)cc1`, the growth with SK-MEL-2 melanoma is 91%; in the assay on EKVX NSCLC, 73.1%; with SN12C renal it was 87.5%; with UO-31 renal, 57.6%; in the assay on TK-10 renal it was 89.8%; in the assay with ACHN renal, 85.1%. Besides, the growth with CAKI-1 renal was 59.2%; with A498 renal it was 80.7%; with CCRF-CEM leukemia, 35.4%; in the assay on MOLT-4 leukemia, 42.8%; in the assay with SR leukemia, 31.3%; in the assay with RPMI-8226 leukemia it was -25.8% (active). Besides, the growth with OVCAR-8 ovarian was 76.4%; with OVCAR-5 ovarian, 110%; in the assay with OVCAR-4 ovarian, 42.2%; in the assay on SK-OV-3 ovarian, 108%; with IGROV1 ovarian, 71.4%; in the assay with OVCAR-3 ovarian it was 85.5%. Also, the results for the growth in the assay on HS 578T breast and with NCI/ADR-RES ovarian were 78.8% and 92.6%, respectively.
With `Oc1ccc(CSc2nnc(-c3ccncc3)o2)c2cccnc12`, the growth in the assay with SK-MEL-2 melanoma is 8.88% (active); with EKVX NSCLC, 47.6%; in the assay on SN12C renal, 7.4% (active); with UO-31 renal it was 12.4%; with TK-10 renal, 34.6%; with ACHN renal, 40.5%. For the same molecule, the growth with CAKI-1 renal was 7.09% (active); in the assay on A498 renal, 9.33% (active); in the assay with CCRF-CEM leukemia it was 26%; in the assay with MOLT-4 leukemia it was 25.7%; with SR leukemia, 50.4%; with RPMI-8226 leukemia, 5.35% (active). For the same molecule, the growth was 15.8% with OVCAR-8 ovarian; 35.7% with OVCAR-5 ovarian; 19.7% in the assay on OVCAR-4 ovarian; 4.05% (active) in the assay on SK-OV-3 ovarian; 22.4% with IGROV1 ovarian; 19.8% in the assay on OVCAR-3 ovarian. Also, the growth was 5.36% (active) in the assay on HS 578T breast and 58.4% with NCI/ADR-RES ovarian.
Take `CNC(=O)c1cc(N2CCc3cc(NC(=O)Nc4ccc(Cl)c(Cl)c4)ccc32)ccn1`: the growth in the assay with SK-MEL-2 melanoma was 84.3%; with EKVX NSCLC, 85.3%; in the assay with SN12C renal it was 86.1%; with UO-31 renal, 89.1%; with TK-10 renal, 99.3%; with ACHN renal it was 80.1%. For the same molecule, the growth in the assay on CAKI-1 renal was 82.2%; in the assay on A498 renal, 89.1%; with CCRF-CEM leukemia it was 86.5%; in the assay on MOLT-4 leukemia, 67.7%; in the assay on SR leukemia, 64.4%; in the assay on RPMI-8226 leukemia, 57.1%. For the same molecule, the growth is 90% with OVCAR-8 ovarian; 96.8% with OVCAR-5 ovarian; 86.4% with OVCAR-4 ovarian; 88.8% in the assay on SK-OV-3 ovarian; 94% with IGROV1 ovarian; 105% in the assay with OVCAR-3 ovarian. Also, the figures for the growth with HS 578T breast and in the assay on NCI/ADR-RES ovarian were 62% and 93%, respectively.
Consider `CCN(CC)c1ccc2cc(C(=O)NCCOCCOCCOCCn3cc(CCC(=O)Nc4ccc(C(=O)c5ccc(NC(=O)OC(C)(C)C)cc5)cc4)nn3)c(=O)oc2c1`, for which the growth with SK-MEL-2 melanoma was 67.6%; in the assay with EKVX NSCLC it was 73.5%; in the assay with SN12C renal it was 68.7%; in the assay with UO-31 renal, 62.5%; in the assay on TK-10 renal it was 95.6%; with ACHN renal, 84.1%. The growth with CAKI-1 renal was 25.7%; in the assay on A498 renal, 84.8%; in the assay with CCRF-CEM leukemia, 19%; with MOLT-4 leukemia it was 21.4%; in the assay with SR leukemia, 44%; in the assay with RPMI-8226 leukemia, 16.2%. Further, the growth in the assay on OVCAR-8 ovarian was 17.4%; in the assay on OVCAR-5 ovarian, 99.8%; in the assay on OVCAR-4 ovarian, 33.5%; with SK-OV-3 ovarian, 98.3%; in the assay with IGROV1 ovarian, 41.1%; in the assay with OVCAR-3 ovarian, 44.6%. Moreover, the figures for the growth with HS 578T breast and in the assay with NCI/ADR-RES ovarian were 83.7% and 88.3%, respectively.
For `O=C(NCCCNc1cc(-c2cn(-c3ccccc3)nc2-c2cccc(O)c2)ccn1)Nc1cccc(C(F)(F)F)c1`, the growth with SK-MEL-2 melanoma was 58.1%; in the assay with EKVX NSCLC, 45.7%; in the assay with SN12C renal it was 56.5%; in the assay on UO-31 renal, 23.8%; with TK-10 renal, 88.3%; in the assay on ACHN renal, 47.6%. For the same molecule, the growth in the assay on CAKI-1 renal was 36.9%; with A498 renal, 18.3%; in the assay with CCRF-CEM leukemia, 29.2%; with MOLT-4 leukemia it was 11.6%; in the assay on SR leukemia, 30.2%; with RPMI-8226 leukemia it was 4.35% (active). Further, the growth is 56.1% in the assay with OVCAR-8 ovarian; 56% with OVCAR-5 ovarian; 38.9% in the assay with OVCAR-4 ovarian; 57.5% in the assay with SK-OV-3 ovarian; 44.2% in the assay with IGROV1 ovarian; 49.6% with OVCAR-3 ovarian. Besides, the growth in the assay on HS 578T breast is 7.27% (active); in the assay with NCI/ADR-RES ovarian it was 48.1%.
Consider `CN1C(=O)N(C)C2C1NN=c1s/c(=C\c3ccccn3)c(=O)n12` (stereo not given), for which the growth with SK-MEL-2 melanoma was 103%; in the assay on EKVX NSCLC it was 99.4%; in the assay with SN12C renal it was 98.8%; in the assay on UO-31 renal, 91.3%; with TK-10 renal, 104%; in the assay with ACHN renal it was 104%. For the same molecule, the growth is 100% in the assay with CAKI-1 renal; 105% in the assay on A498 renal; 101% with CCRF-CEM leukemia; 107% with MOLT-4 leukemia; 114% in the assay on SR leukemia; 101% in the assay on RPMI-8226 leukemia. Further, the growth is 101% with OVCAR-8 ovarian; 109% in the assay on OVCAR-5 ovarian; 105% with OVCAR-4 ovarian; 110% in the assay on SK-OV-3 ovarian; 102% in the assay with IGROV1 ovarian; 115% in the assay with OVCAR-3 ovarian. Also, the growth with HS 578T breast was 104%; with NCI/ADR-RES ovarian, 96.7%.
As to `O=C1[C@@H]2Cc3c([nH]c4ccccc34)[C@H](c3c(Cl)cccc3Cl)N2C(=O)CN1C1CCN(Cc2c(F)cccc2F)CC1`, the growth is 110% in the assay with SK-MEL-2 melanoma; 60.6% in the assay on EKVX NSCLC; 50.6% in the assay on SN12C renal; 74.9% in the assay with UO-31 renal; 106% with TK-10 renal; 81.6% with ACHN renal. Also, the growth in the assay on CAKI-1 renal is 78.6%; in the assay with A498 renal, 103%; in the assay with CCRF-CEM leukemia, 65.5%; with MOLT-4 leukemia, 58.8%; in the assay on SR leukemia, 35.4%; with RPMI-8226 leukemia, 67.9%. Further, the growth with OVCAR-8 ovarian was 79.3%; with OVCAR-5 ovarian, 92.4%; with OVCAR-4 ovarian it was 76.3%; in the assay with SK-OV-3 ovarian, 96.8%; in the assay with IGROV1 ovarian, 59.5%; in the assay on OVCAR-3 ovarian it was 113%. The growth in the assay with HS 578T breast is 44.7%; in the assay on NCI/ADR-RES ovarian, 85.3%.
With `COc1ccc(OC)c([C@H]2c3[nH]c4ccccc4c3C[C@H]3C(=O)N(CCCCCCC(=O)NO)CC(=O)N23)c1`, the growth with SK-MEL-2 melanoma was 86.6%; with EKVX NSCLC, 93.1%; with SN12C renal it was 84.9%; in the assay on UO-31 renal, 78.5%; with TK-10 renal it was 101%; in the assay with ACHN renal it was 94.2%. Moreover, the growth with CAKI-1 renal is 78.4%; with A498 renal, 102%; in the assay on CCRF-CEM leukemia, 46.1%; in the assay on MOLT-4 leukemia, 63.2%; in the assay with SR leukemia, 36.7%; with RPMI-8226 leukemia it was 60.4%. Further, the growth was 73.9% in the assay on OVCAR-8 ovarian; 100% in the assay with OVCAR-5 ovarian; 80% in the assay on OVCAR-4 ovarian; 86.2% in the assay with SK-OV-3 ovarian; 71.6% with IGROV1 ovarian; 76.3% in the assay on OVCAR-3 ovarian. For the same molecule, the growth in the assay with HS 578T breast was 93.5%; in the assay with NCI/ADR-RES ovarian it was 99.5%.
